Among the test systems are K-562 leukemia; MALME-3M melanoma; MDA-MB-231 breast; RXF 393 renal; SF-268 CNS; SF-295 CNS; SF-539 CNS; UACC-257 melanoma; M14 melanoma; HCT-15 colon; HT29 colon; SNB-75 CNS; SNB-19 CNS; U251 CNS; SK-MEL-5 melanoma; UACC-62 melanoma; LOX IMVI melanoma; SK-MEL-28 melanoma; SK-MEL-2 melanoma.
Common to all, as to assay: NCI-60 one-dose screen, 48 h (100 = growth as untreated, 0 = no growth, -100 = all killed)
Conditions in all cases: 10 µM unless noted

For 9 molecules, growth results are on record in PubChem BioAssay (NCI).

This is part of a sample that, as a whole, favours compounds with a hit. Of some 83,000 tested, about 20% had one in any assay.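 The endpoint reported here, percent growth, reads 100 for growth as untreated, 0 for no net growth and -100 for all cells dead.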 A number with no mark means an inactive call. Activity calls are given as the source filed them. Rule for the calls: active = growth percent below 10; inactive = the rest.

Turning to `COc1cc2c(c(OC)c1OC)CCc1cnoc1-2`, the growth in the assay on K-562 leukemia is 99.8%; with MALME-3M melanoma, 100%; in the assay with MDA-MB-231 breast it was 107%; in the assay with RXF 393 renal it was 121%; in the assay on SF-268 CNS, 109%; in the assay with SF-295 CNS, 108%. Moreover, the growth was 100% in the assay with SF-539 CNS; 103% in the assay with UACC-257 melanoma; 122% in the assay on M14 melanoma; 102% with HCT-15 colon; 99.4% in the assay with HT29 colon; 71.7% in the assay with SNB-75 CNS. The growth in the assay with SNB-19 CNS was 97%; in the assay on U251 CNS, 98.7%; with SK-MEL-5 melanoma, 100%; in the assay on UACC-62 melanoma it was 98.9%; in the assay on LOX IMVI melanoma, 92.1%; in the assay with SK-MEL-28 melanoma it was 123%. In addition, in the assay on SK-MEL-2 melanoma, the growth is 119%.

For the molecule `CSC1=Nc2c(c(C)c(-c3ccccc3)n2CCCN2CCCCC2)C2=NC(=O)C[C@H](C)N12`, the growth was 11.6% in the assay on K-562 leukemia; 56.5% in the assay with MALME-3M melanoma; 69.6% in the assay with MDA-MB-231 breast; 56.4% in the assay on RXF 393 renal; 66.2% in the assay with SF-268 CNS; 38.9% in the assay on SF-295 CNS. Also, the growth in the assay with SF-539 CNS was 79%; in the assay on UACC-257 melanoma, 41.3%; with M14 melanoma it was 59.8%; with HCT-15 colon it was 81.2%; in the assay with HT29 colon it was 21.4%; in the assay with SNB-75 CNS it was 50.3%. Further, the growth in the assay with SNB-19 CNS is 20.2%; in the assay on U251 CNS it was 11.8%; with SK-MEL-5 melanoma, 9.86% (active); with UACC-62 melanoma, 53.7%; with LOX IMVI melanoma, 42.3%; with SK-MEL-28 melanoma, 43.2%. In addition, the growth in the assay with SK-MEL-2 melanoma is 62.8%.

For the molecule `NC(=O)c1ccccc1NC(=O)c1ccccc1Cl`, the growth is 89.9% in the assay with K-562 leukemia; 130% in the assay on MALME-3M melanoma; 99.6% in the assay on MDA-MB-231 breast; 82.1% with RXF 393 renal; 108% with SF-268 CNS; 90.5% in the assay on SF-295 CNS. Further, the growth is 109% in the assay on SF-539 CNS; 88.7% in the assay on UACC-257 melanoma; 112% in the assay on M14 melanoma; 95.6% with HCT-15 colon; 118% with HT29 colon; 92.8% in the assay with SNB-75 CNS. Moreover, the growth with SNB-19 CNS was 98.4%; in the assay with U251 CNS, 106%; with SK-MEL-5 melanoma it was 106%; in the assay on UACC-62 melanoma it was 97.4%; in the assay with LOX IMVI melanoma, 106%; in the assay on SK-MEL-28 melanoma it was 112%. In the assay with SK-MEL-2 melanoma, the growth was 129%.

`N#CCNc1ccccc1N`: the growth is 97.3% in the assay on K-562 leukemia; 96.2% in the assay on MALME-3M melanoma; 101% in the assay with MDA-MB-231 breast; 110% in the assay on RXF 393 renal; 102% with SF-268 CNS; 106% with SF-295 CNS. Also, the growth was 103% in the assay with SF-539 CNS; 98.3% with UACC-257 melanoma; 93.4% in the assay on M14 melanoma; 108% with HCT-15 colon; 86.4% with HT29 colon; 77.8% with SNB-75 CNS. In addition, the growth in the assay on SNB-19 CNS is 117%; in the assay with U251 CNS, 97.2%; in the assay with SK-MEL-5 melanoma it was 96%; in the assay on UACC-62 melanoma, 95.3%; with LOX IMVI melanoma, 95.1%; with SK-MEL-28 melanoma, 110%. In addition, the growth in the assay with SK-MEL-2 melanoma is 107%.

As to `O=C(Nc1cccc([N+](=O)[O-])c1)c1cccc(C(=O)Nc2cccc([N+](=O)[O-])c2)c1`, the growth in the assay on K-562 leukemia is 91.2%; in the assay on MALME-3M melanoma it was 49.5%; in the assay with MDA-MB-231 breast it was 83.1%; with RXF 393 renal, 29.4%; with SF-268 CNS, 30.2%; with SF-295 CNS, 67.3%. For the same molecule, the growth in the assay on SF-539 CNS is 84.3%; with UACC-257 melanoma, 77%; in the assay with M14 melanoma, 85.4%; in the assay with HCT-15 colon, 85.5%; in the assay on HT29 colon, 88.5%; in the assay on SNB-75 CNS it was -40.4% (active). Moreover, the growth in the assay with SNB-19 CNS is 60.3%; in the assay with U251 CNS it was 31.8%; in the assay with SK-MEL-5 melanoma, 94%; in the assay with UACC-62 melanoma it was 75.1%; in the assay on LOX IMVI melanoma, 67.6%; in the assay with SK-MEL-28 melanoma it was 77.2%. Moreover, in the assay with SK-MEL-2 melanoma, the growth was 63.7%.

Turning to `COc1cccc(-c2nnc(N)o2)c1`, the growth is 98.1% in the assay with K-562 leukemia; 106% with MALME-3M melanoma; 124% in the assay with MDA-MB-231 breast; 94.6% in the assay on RXF 393 renal; 111% in the assay with SF-268 CNS; 113% in the assay on SF-295 CNS. Also, the growth in the assay with SF-539 CNS was 111%; in the assay with UACC-257 melanoma, 92.7%; with M14 melanoma it was 91.1%; in the assay with HCT-15 colon it was 106%; in the assay on HT29 colon, 100%; in the assay with SNB-75 CNS, 106%. The growth with SNB-19 CNS was 102%; in the assay with U251 CNS, 97.8%; in the assay on SK-MEL-5 melanoma, 99.3%; with UACC-62 melanoma it was 99.5%; in the assay with LOX IMVI melanoma it was 94.7%; in the assay on SK-MEL-28 melanoma it was 104%. For the same molecule, in the assay with SK-MEL-2 melanoma, the growth is 107%.

As for `O=C(Nc1ccc(Cl)cc1)c1cc2c(cc1O)[nH]c1ccccc12`, the growth with K-562 leukemia is 10.9%; in the assay on MALME-3M melanoma, 23.1%; in the assay with MDA-MB-231 breast it was 36.1%; in the assay on RXF 393 renal, 1.97% (active); in the assay on SF-268 CNS, 34.4%; in the assay on SF-295 CNS, -43% (active). Also, the growth was 12.4% with SF-539 CNS; -21.1% (active) with UACC-257 melanoma; 31% in the assay on M14 melanoma; 32% in the assay on HCT-15 colon; 1.2% (active) with HT29 colon; 38.3% in the assay on SNB-75 CNS. The growth in the assay on SNB-19 CNS is 36.9%; in the assay with U251 CNS, 22.1%; in the assay with SK-MEL-5 melanoma, 0.256% (active); in the assay with UACC-62 melanoma, 10.2%; with LOX IMVI melanoma it was 30.4%; with SK-MEL-28 melanoma it was 38.6%. Further, the growth with SK-MEL-2 melanoma is 22.3%.

For `O=C(c1nn(-c2ccc(Cl)cc2)cc1O)n1nc(C(F)(F)F)cc1-c1ccccc1`, the growth with K-562 leukemia was 18.6%; in the assay with MALME-3M melanoma it was 107%; in the assay with MDA-MB-231 breast, 54.6%; in the assay on RXF 393 renal it was 55.1%; with SF-268 CNS, 42.3%; in the assay on SF-295 CNS, -0.429% (active). Moreover, the growth with SF-539 CNS is 45.6%; in the assay on UACC-257 melanoma it was 53.3%; with M14 melanoma it was 43.4%; in the assay with HCT-15 colon, 30.2%; in the assay on HT29 colon, 37.8%; in the assay on SNB-75 CNS, 55.4%. For the same molecule, the growth in the assay with SNB-19 CNS is 51.2%; with U251 CNS it was 46.8%; in the assay on SK-MEL-5 melanoma it was 59%; in the assay on UACC-62 melanoma, 44.2%; in the assay with LOX IMVI melanoma, 32.8%; in the assay on SK-MEL-28 melanoma it was 53%. Moreover, in the assay with SK-MEL-2 melanoma, the growth is 67.9%.

On to `O=C(Nc1cccc2ccccc12)c1cc2c(cc1Br)OCO2`, for which the growth was 97.8% in the assay with K-562 leukemia; 89.4% in the assay on MALME-3M melanoma; 102% with MDA-MB-231 breast; 126% in the assay with RXF 393 renal; 104% with SF-268 CNS; 107% in the assay with SF-295 CNS. In addition, the growth was 78.6% in the assay with SF-539 CNS; 114% with UACC-257 melanoma; 162% with M14 melanoma; 104% in the assay on HCT-15 colon; 101% with HT29 colon; 57.4% in the assay on SNB-75 CNS. Further, the growth in the assay on SNB-19 CNS was 86.7%; in the assay with U251 CNS it was 103%; in the assay on SK-MEL-5 melanoma, 99.2%; in the assay on UACC-62 melanoma, 85.5%; in the assay with LOX IMVI melanoma, 91%; with SK-MEL-28 melanoma, 119%. Further, in the assay on SK-MEL-2 melanoma, the growth is 130%.
